# The list is not random: actives were taken first. Their share in the collection is about 2.4%.
# CHO-K1 Ca antag = counter-screen for M1 antagonists: effect in parental CHO-K1 cells. AID 602250. ATP-induced calcium, Fluo-8 fluorescence. 360,000 tested, 0.6% active. inhibition, % at 3 µM;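 active = inhibition above a per-plate cutoff, the plate's mean sample inhibition plus 3 SD, cut at about 24% in these data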;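 also: 0% = DMSO plus EC80 ATP and 100% = DMSO alone without ATP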
# M1 PAM parental = nonselective activator or artifact in parental CHO-K1 calcium assay | ATP EC20, Fluo-8 calcium fluorescence; 0% at ATP EC20, 100% at ATP max | activation, % at 3 µM | 360,000 tested, 0.02% active | AID 602247;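 active = activation above the run cutoff, the mean activation of all test compounds plus 3 SD, cut at about 40% in these data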;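 also: peak over basal fluorescence ratio in a 140 s read after ATP addition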
# M1 PAM = potentiates human M1 receptor response to acetylcholine; AID 588819; 360,000 tested, 0.088% active; P11229; activation, % at 3 µM; CHO-K1 hM1, Fluo-8 calcium fluorescence, ACh EC20; 0% = ACh EC20, 100% = maximal ACh; in the data active = activation above about 19%, passing the limit was not always enough
# Target sequence (P11229 whole entry, looked up): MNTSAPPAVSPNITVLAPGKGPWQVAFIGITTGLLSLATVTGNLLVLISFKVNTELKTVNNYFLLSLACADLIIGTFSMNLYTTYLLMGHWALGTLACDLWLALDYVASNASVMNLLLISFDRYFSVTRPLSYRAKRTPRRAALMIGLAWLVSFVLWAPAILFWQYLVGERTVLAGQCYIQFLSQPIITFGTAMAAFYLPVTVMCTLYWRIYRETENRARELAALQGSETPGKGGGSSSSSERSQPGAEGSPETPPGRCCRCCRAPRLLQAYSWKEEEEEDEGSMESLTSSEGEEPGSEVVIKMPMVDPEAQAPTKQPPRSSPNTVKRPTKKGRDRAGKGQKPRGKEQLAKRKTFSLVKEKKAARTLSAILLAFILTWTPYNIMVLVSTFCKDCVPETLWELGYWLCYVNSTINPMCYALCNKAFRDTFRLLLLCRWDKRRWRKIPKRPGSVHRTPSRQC
# M1 antag = blocks human M1 muscarinic receptor; 360,000 tested, 1.3% active; CHO-K1 hM1, Fluo-8 calcium fluorescence, ACh EC80 antagonist; inhibition, % at 3 µM;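 active = percent inhibition above its own plate's cutoff, namely the mean of that plate's compound wells plus 3 SD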;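 also: peak over basal fluorescence ratio during 140 s after agonist addition; 0% = ACh EC80 plus DMSO and 100% = DMSO alone without agonist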
# M1 ag = activates human CHRM1 receptor. CHO-K1 hM1, Fluo-8 calcium fluorescence, agonist mode; 0% DMSO, 100% acetylcholine EC100. activation, % at 3 µM. 360,000 tested, 0.33% active;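 active = activation above the run's mean compound activation plus 3 SD, cut at about 16% in these data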;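 also: peak over basal fluorescence ratio within a 140 s kinetic read after compound addition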
# M1 ag parental = nonselective activator or artifact in parental CHO-K1 cells; Fluo-8 calcium fluorescence; scaled to maximal ATP response, vehicle zero; activation, % at 3 µM; 360,000 tested, 0.48% active; AID 602248; in the data active = activation above about 15%;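 also: untransfected CHO-K1 host cells lacking M1 receptor as counterscreen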
# An asterisk follows results filed as active.
SMILES,CHO-K1 Ca antag,M1 PAM parental,M1 PAM,M1 antag,M1 ag,M1 ag parental
CCC1=NN(C(=O)c2ccc(Cl)cc2)C(O)(c2ccc(C)cc2)C1 (stereo not drawn),-2,4,9,-7,-2,0
Cn1c(N)c(C(=O)CSc2nnc(C3CC3)n2-c2ccccc2)c(=O)n(C)c1=O,-15,13,9,-7,-2,0
COc1cc(C)ccc1S(=O)(=O)N1CCN(C23CC4CC(CC(C4)C2)C3)CC1,-9,14,-22,98*,-9,0
Cc1ccc(NC(=O)C2CCN(c3ncnc4sc(C)c(C)c34)CC2)cc1S(=O)(=O)N(C)C,5,3,-8,14,-2,7
O=C(CNC(=O)c1ccccc1)OC(C(=O)O)c1ccc(F)cc1 (stereo not drawn),-6,16,1,-5,-3,1
CC(OC(=O)CNC(=O)c1ccc(Cl)cc1)C(=O)NC1CCCCC1C (stereo not drawn),25*,-22,14,-6,7,0
CCc1noc(C)c1C(=O)N(C)CC(=O)Nc1ccc(Br)cc1C,14,7,16,-7,-1,0
Cc1ccc(OCC(=O)N/N=C2/SCC(=O)N2Cc2ccccc2)cc1,25*,-15,1,-6,-2,0
Cc1ccc2c(c1)nnn2C1CCN(S(C)(=O)=O)CC1,24*,-6,9,2,0,0
CN(C)C(=S)Nc1ccc2c(c1)OCCO2,3,-14,4,-7,-2,0
CCOc1cc(N2CCOCC2)c(OCC)cc1NC(=O)c1ccccc1N1CCCC1=O,1,-3,-2,4,-3,1
COC(=O)c1sccc1S(=O)(=O)Nc1ccc(C(O)(C(F)(F)F)C(F)(F)F)cc1,8,3,-33,39*,66*,61*
CC(C)C[C@H]1CNC(=S)N1CC1CCN(CCCC2CCCCC2)CC1,8,-1,-31,83*,-12,1
CCC1Oc2ccccc2N(CC(=O)NC2CCCCC2)C1=O (stereo not drawn),-4,-5,9,-2,-8,-1
COc1ccc(NC(=O)Nc2cccc3c2O[C@H](CN(C)C(=O)Nc2ccc4c(c2)OCO4)[C@@H](C)CN([C@H](C)CO)C3=O)cc1,-5,-8,-23,33*,-4,4
COc1cc(OC)cc(C(=O)NCC(=O)NC(C)CCc2ccccc2)c1 (stereo not drawn),-3,5,3,0,-2,1
CCN(CC)CCOC(c1ccccc1)c1ccc(C)cc1 (stereo not drawn),1,19,-26,96*,-7,1
CCN1C[C@@H]2[C@@H]3C(=O)N(Cc4ccccc4)C(=O)[C@@H]3[C@](CC)(C1=O)N2C(=O)c1ccc(C(F)(F)F)cc1,-5,8,3,-7,0,0
COc1ccc(-c2cn(-c3ccc(Br)cc3)c3[n+]2CCS3)cc1,1,1,-25,44*,-8,0
CC(C)c1ccc(OCCCCN2CCCCC2)cc1,-7,-3,-25,60*,-8,4
O=C(COC(=O)c1ccc(F)cc1F)Nc1ccc(S(=O)(=O)N2CCOCC2)cc1,20,3,3,-11,1,1
CC1(C(=O)Nc2ccc3c(c2)OCO3)CCN1Cc1csc2ccccc12 (stereo not drawn),-24,40*,-23,25,6,0
CCOC(=O)c1ccccc1NC(=O)COC(=O)CCC(=O)c1ccc(C)cc1,-1,6,10,-23,-1,-1
Cc1nnsc1SCCNC(=O)Nc1ccc(Cl)cc1,18,-15,-13,37*,3,14
Clc1ccccc1CN(Cc1ccccc1)c1ncnc2nc[nH]c12,3,16,-6,-5,-4,2
SMILES,CHO-K1 Ca antag,M1 PAM parental,M1 PAM,M1 antag,M1 ag,M1 ag parental
COc1cccc(CN(C)C(=O)C2CCC(=O)N(Cc3cccc(F)c3)C2)c1 (stereo not drawn),4,-11,13,-13,-2,1
CN(C)S(=O)(=O)c1cccc(C(=O)OCC(=O)Nc2sccc2C(N)=O)c1,20,-6,-12,37*,3,21*
O=C1C(CCCNC(=S)NCc2ccccc2)NC(=S)N1Cc1ccccc1 (stereo not drawn),4,16,5,3,-11,19*
Cc1ccccc1Cn1c(C)c(C(=O)NCc2cccc(Cl)c2)sc1=O,-11,14,7,-8,0,2
Cc1ccccc1NC(=O)NCCCN1CCN(C2CCCCC2)CC1,-4,15,-4,-10,-2,0
COCCOC(=O)CSc1ncccc1-c1nc2cc(C)c(C)cc2[nH]1,-4,14,14,-10,-1,1
O=C(NP(=O)(N1CCCC1)N1CCCC1)C1=C(N2CCOCC2)/C(=C/c2cccc([N+](=O)[O-])c2)CC1,7,8,3,-4,-6,17*
CC1=CC(C)(C)N(C(=O)CNC2CCCCC2)c2cc(C)ccc21,-9,10,-24,99*,-6,1
CC1(C(=O)NS(=O)(=O)c2ccccc2Cl)CCN1C(=O)C1(c2ccc(Cl)cc2)CCC1 (stereo not drawn),48*,-15,4,-12,-4,-1
O=C1C(=O)N(CCCc2ccccc2)c2ccccc21,-4,13,6,-14,18*,0
Cc1ccccc1OCC(=O)NCCCNC(=O)c1ccncc1,-1,6,28*,-22,3,0
Cc1ccc(N2CCCC2=O)cc1S(=O)(=O)N1CCOCC1,-10,-2,13,-22,-4,0
Cc1nc2c(OCc3cccc(Cl)c3)cccn2c1N(C)Cc1cccs1,-1,-1,-13,34*,-4,2
CC(Sc1nnc(CN2CCCC2)n1Cc1ccccc1)C(=O)Nc1ccc(F)cc1Cl (stereo not drawn),24*,-19,-2,-3,-5,-1
COc1ccc(NC(=O)C2(C)CCN2Cc2cccc(OC)c2OC)cc1OC (stereo not drawn),0,7,0,-13,-4,2
C#CC[N+](C)(C)CCCCCCCCCC,0,20,-17,21,-8,0
O=C(Cc1ccc(NC(=O)C2CCCN(C(=O)C3CCC3)C2)cc1)Nc1cccc(C(=O)N2CCCCC2)c1 (stereo not drawn),-16,-10,3,-5,-7,0
Cn1c2c(c(=O)n(C)c1=O)C(C(F)(F)F)(C(F)(F)F)N=C(c1ccc(Cl)cc1)N2,19,8,-9,24*,5,11
Cc1ccc(NC(=O)CSc2nnc(-c3cnccn3)n2Cc2ccco2)cc1,2,-7,-1,1,-7,0
NNC(=O)c1ccc(CN2C(=O)c3cccc4cccc2c34)cc1,-5,14,15,-12,34*,1

# Source: PubChem BioAssay
